The source of these data is PubChem BioAssay (NCATS).

For experiment [1], the target named is Lysosomal acid glucosylceramidase (Homo sapiens) (UniProt P04062). The experiment is described as follows: Glucocerebrosidase-p2 (AID 348; in the data active = potency below about 10 µM; also: potency is read from the fitted curve at half-maximal effect). Particulars: purified GBA, blue fluorogenic substrate, 40 min. The method, boiled down: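 Compounds titrated from 0.6 nM upwards against 0.2 nM enzyme in pH 5.9 citric acid/KH2PO4, taurocholate, tween-20; blue fluorogenic substrate 80 uM, 40 min room temperature, stopped and read Ex 365/Em 440 for AC50.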
Lysosomal acid glucosylceramidase (Homo sapiens), sequence (P04062 whole entry, looked up): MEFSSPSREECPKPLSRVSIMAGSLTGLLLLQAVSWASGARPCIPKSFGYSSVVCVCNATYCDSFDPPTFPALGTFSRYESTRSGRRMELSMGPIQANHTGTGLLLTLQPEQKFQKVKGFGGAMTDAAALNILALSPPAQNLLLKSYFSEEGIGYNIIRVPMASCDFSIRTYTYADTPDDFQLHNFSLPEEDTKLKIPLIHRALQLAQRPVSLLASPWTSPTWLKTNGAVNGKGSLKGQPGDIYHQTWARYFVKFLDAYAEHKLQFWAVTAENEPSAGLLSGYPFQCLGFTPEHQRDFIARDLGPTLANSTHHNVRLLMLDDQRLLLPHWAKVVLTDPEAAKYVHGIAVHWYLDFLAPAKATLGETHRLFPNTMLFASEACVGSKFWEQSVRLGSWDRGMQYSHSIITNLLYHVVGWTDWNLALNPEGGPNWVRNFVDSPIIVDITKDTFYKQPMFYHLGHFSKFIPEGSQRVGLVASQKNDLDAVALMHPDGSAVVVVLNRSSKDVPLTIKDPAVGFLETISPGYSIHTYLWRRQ

Experiment [2] in a line: AP1 Signaling Pathway (AID 357; active = well fitted curve in either direction with a large enough effect, not every such curve was filed as active;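 also: ME-180 reporter cells stimulated with EGF at its EC50 level; % is scaled to controls: 0 for no effect and ±100 for the full control effect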). Particulars: ME-180 AP-1-bla reporter, EGF-induced, beta-lactamase ratio, 5 h; at 7.69 µM (top of the series) unless noted. The method, boiled down:
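Modulation of EGF-driven AP-1 transcription was assessed with a beta-lactamase reporter in ME-180 cells. Compound and EC50 EGF were co-incubated 5 hours at 37 °C before 2.5-hour CCF4 loading at room temperature and dual-emission reading.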

Experiment [3] has as its target Cytochrome P450 1A2 (Homo sapiens) (UniProt P05177). The experiment is described as follows: p450-cyp1a2 (AID 410; calls by dose curve; also: potency is read from the fitted curve at half-maximal effect). Particulars: recombinant CYP1A2, luciferin-ME demethylation, luminescence; series mostly up to 57 µM. The method, boiled down:
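Human CYP1A2 (20nM) demethylated Luciferin-ME at its Km (100uM) in 100mM KPO4. After 10 min compound preincubation, NADPH regeneration ran the reaction 60 min at room temperature. Luciferin was read by luminescence, normalized to 57 uM furafylline.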

Experiment [4] can be described thus: NFAT Signaling Pathway (AID 444; active = well fitted curve in either direction with a large enough effect, not every such curve was filed as active;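 also: carbachol stimulus at about its EC50 of 1 µM final; % is scaled to controls: 0 for no effect and ±100 for the full control effect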). Particulars: Jurkat NFAT-bla M1, carbachol, beta-lactamase ratio, 5 h; at 7.69 µM (top of the series) unless noted. The method, boiled down: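 Jurkat cells carrying an NFAT-driven β-lactamase reporter and co-transfected muscarinic M1 receptor were treated with compound plus carbachol (1 uM final, an EC50 level) for 5 h at 37 °C. CCF4 loading followed for 1 h at RT; 460/530 nm ratio gave %activity.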

A short description of experiment [5]: Stat Signaling Pathway (AID 446; active = well fitted curve in either direction with a large enough effect, not every such curve was filed as active;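 also: ME-180 cervical cancer cells given 40 pM IL-6 alongside compound; SIE-controlled beta-lactamase reporter measured as 460/530 nm FRET emission ratio; % is scaled to controls: 0 for no effect and ±100 for the full control effect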). Particulars: ME-180 SIE beta-lactamase reporter, IL-6 stimulated, 5 h; at 7.69 µM (top of the series) unless noted. The method, boiled down:
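Screening format detects activators and inhibitors alike: ME-180 SIE-bla cells stimulated at 40 pM IL-6 for 5 hrs with compound, then dual-emission beta-lactamase read at 405 nm excitation.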

The target in experiment [6] is Glucocorticoid receptor (Homo sapiens) (UniProt P04150). Briefly: GR-EFC Redistribution (AID 451; calls by dose curve; also: potency is read from the fitted curve at half-maximal effect). Particulars: CHO-K1 GR-EFC translocation, beta-gal luminescence, 2 h. The method, boiled down:
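CHO-K1 cells stably expressing nuclear-localized β-gal enzyme acceptor and GR fused C-terminally to the enzyme donor fragment; ligand-driven nuclear translocation restores β-gal by complementation. Compounds titrated up to 46 uM final, 2 h at 37 °C; luminescence read.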

Experiment [7] has as its target Mitogen-activated protein kinase 10 (Mus musculus) (UniProt Q61831). The experiment is described as follows: JNK3 AlphaScreen Assay (AID 530; active = well fitted curve in either direction with a large enough effect, not every such curve was filed as active;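 also: kinase came from lysate of stimulated human HepG2 cells; signal reports phosphorylation of biotinylated GST-cJun 1-79 at Ser73 with 10 µM ATP; % is scaled to controls: 0 for no effect and ±100 for the full control effect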). Particulars: JNK3 lysate, c-Jun phosphorylation; series mostly up to 57.1 µM. The method, boiled down:
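JNK3 came from HepG2 lysates pre-activated with IL-1beta and TNF-alpha and phosphorylated biotinylated GST-cJun (1-79) at 10 uM ATP, pH 7.6, room temperature. Compounds were titrated. AlphaScreen signal used anti-phospho-cJun (Ser73) antibody.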
(In general: Alpha assays give light when donor and acceptor beads are brought close together.)

Experiment [8] has as its target 3',5'-cyclic-AMP phosphodiesterase 4B (Homo sapiens) (UniProt Q07343). The experiment is described as follows: qHTS Assay for Inhibitors of PDE-IV (AID 607; active = well fitted activation curve with a large enough effect in the main read-out, with a control signal flat, not every such curve was filed as active; also: % of control where 0% means no effect). Particulars: HEK293 ACTOne CNG channel cells, membrane potential fluorescence; series mostly up to 22.9 µM. The method, boiled down:
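The readout is membrane depolarisation from a cAMP-sensing CNG channel, detected with a potential dye at ex 535/em 590. Cells were HEK293-derived (endogenous PDE-IV) at 1000 cells/well, titrated up to 22.9 uM final.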
For orientation: qHTS replaces the single test concentration by a dilution series.

Experiment [9] addresses Cytochrome P450 3A4 (Homo sapiens) (UniProt P08684). The experiment is described as follows: qHTS Assay for Activators of Cytochrome P450 3A4 (AID 885). Also: nearly all actives have a fitted effect of over 65% in size. Particulars: recombinant CYP3A4, Luciferin-PPXE luminescence, 60 min; series mostly up to 57.1 µM. The method, boiled down: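 Steps: enzyme/substrate mix dispensed; compound added, 10 min RT; NADPH regeneration solution added, 60 min RT; luciferin detection buffer stops reaction; 20 min later luminescence measured.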

The target of experiment [10] is Dual specificity protein kinase CLK4 (Homo sapiens) (UniProt Q9HAZ1). Briefly: qHTS Assay for Inhibitors of CDC-like Kinase 4 (ADP-FP Assay) (AID 1795).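 Also: recombinant human CLK4 phosphorylating RS repeat peptide at 1 µM ATP; % is scaled to controls: 0 for no effect and ±100 for the full control effect; nearly all actives have a fitted effect of over 60% in size.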 Particulars: Transcreener ADP fluorescence polarization; series mostly up to 50 µM. The method, boiled down:
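Clk4 6.25 nM; RS peptide 100 uM; ATP 1 uM; 25 mM Tris pH 7.5, 10 mM MgCl2; 1 h reaction. ADP detected via antibody/orange tracer FP displacement; TG003 positive control.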

In experiment [11] the target is Ubiquitin carboxyl-terminal hydrolase 1 (Homo sapiens) (UniProt O94782). The experiment is described as follows: Inhibitors of USP1/UAF1: Pilot qHTS (AID 504865). Also: nearly all actives have a fitted effect of over 35% in size. Also: potency is read from the fitted curve at half-maximal effect. Particulars: purified USP1/UAF1, Ub-rhodamine cleavage fluorescence; series mostly up to 54.9 µM. The method, boiled down: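 In 50mM HEPES pH 7.8 containing 0.5mM EDTA, 1mM TCEP, 0.1 mg/ml BSA and 0.01% Tween-20, 1nM USP1/UAF1 is exposed to compound for 15 min, then Ub-Rho (150nM final) is added and fluorescence is read over time.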
Ubiquitin carboxyl-terminal hydrolase 1 (Homo sapiens), sequence (O94782 whole entry, looked up): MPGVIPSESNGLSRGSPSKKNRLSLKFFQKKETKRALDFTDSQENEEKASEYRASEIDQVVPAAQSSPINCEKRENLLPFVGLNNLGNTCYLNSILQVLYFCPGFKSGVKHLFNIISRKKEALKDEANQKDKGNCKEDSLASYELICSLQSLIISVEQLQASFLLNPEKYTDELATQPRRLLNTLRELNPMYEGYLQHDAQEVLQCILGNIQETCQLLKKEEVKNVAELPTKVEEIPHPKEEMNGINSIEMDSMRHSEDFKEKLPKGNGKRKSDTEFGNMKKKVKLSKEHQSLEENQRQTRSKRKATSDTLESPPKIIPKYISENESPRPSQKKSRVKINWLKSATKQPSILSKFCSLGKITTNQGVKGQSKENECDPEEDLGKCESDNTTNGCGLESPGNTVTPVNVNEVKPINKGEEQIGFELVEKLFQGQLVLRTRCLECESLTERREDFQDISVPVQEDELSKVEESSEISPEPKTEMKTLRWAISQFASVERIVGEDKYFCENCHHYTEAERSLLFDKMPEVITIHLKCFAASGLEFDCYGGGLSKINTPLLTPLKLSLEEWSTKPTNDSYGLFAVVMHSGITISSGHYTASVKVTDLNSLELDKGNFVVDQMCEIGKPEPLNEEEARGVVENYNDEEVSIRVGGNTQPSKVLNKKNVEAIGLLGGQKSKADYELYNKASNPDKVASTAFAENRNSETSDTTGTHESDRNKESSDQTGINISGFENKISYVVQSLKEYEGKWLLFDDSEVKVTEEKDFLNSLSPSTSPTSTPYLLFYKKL

A short description of experiment [12]: Primary qHTS for small molecule stabilizers of the endoplasmic reticulum resident proteome: Secreted ER Calcium Modulated Protein (SERCaMP) assay (AID 1508630). Also: % is scaled to controls: 0 for no effect and ±100 for the full control effect. Particulars: SH-SY5Y GLuc-SERCaMP (Gaussia luciferase released on ER calcium loss) secretion, thapsigargin, luminescence; series mostly up to 38.4 µM. The method, boiled down: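 GLuc-SERCaMP-expressing SH-SY5Y cells, pretreated 16 h with compound, are challenged with thapsigargin to empty ER calcium stores; after 4 h, coelenterazine is added directly to the medium and luminescence is imaged.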

Experiment [13] has as its target Rap guanine nucleotide exchange factor 3 (Homo sapiens) (UniProt O95398). Briefly: Confirmatory qHTS for antagonist of cAMP-regulated guanine nucleotide exchange factor 3 (EPAC1) (AID 1645880).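 Also: plate controls were DMSO only for no effect and full effect of the ATA control for full effect; nearly all actives have a fitted effect of over 55% in size.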 Particulars: EPAC1 Rap1B-BODIPY-GDP exchange, fluorescence; series mostly up to 115 µM. The method, boiled down: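 Nucleotide exchange uses 100 nM EPAC1, 250 nM RAP1B-BODIPY-GDP and 50 uM GDP, with compounds in a concentration-titration series. After 5 min at room temperature, fluorescence (480 nm ex/540 nm em) is read every 5 min for 30 min. Data are normalized to control ATA and DMSO.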

The target is the same in experiment [14]. The experiment is described as follows: Confirmatory qHTS for agonist of cAMP-regulated guanine nucleotide exchange factor 3 (EPAC1) (AID 1645881). Also: nearly all actives have a fitted effect of over 75% in size. Also: potency is read from the fitted curve at half-maximal effect.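 As to activation: EPAC1 catalysed release of BODIPY-GDP from Rap1B seen as fluorescence loss; 100% = effect of cAMP agonist control.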 Particulars: EPAC1 Rap1B BODIPY-GDP exchange fluorescence; series mostly up to 154 µM.
Experiment [15] addresses Rap guanine nucleotide exchange factor 4 (Homo sapiens) (UniProt Q8WZA2). The experiment is described as follows: Confirmatory qHTS for antagonist of cAMP-regulated guanine nucleotide exchange factor 4 (EPAC2) (AID 1645885). Also: % is scaled to controls: 0 for no effect and ±100 for the full control effect; nearly all actives have a fitted effect of over 25% in size. Particulars: EPAC2 Rap1B-BODIPY-GDP exchange fluorescence, biochemical; series mostly up to 114 µM.
In experiment [16] the target is Glucocorticoid receptor (Homo sapiens) (UniProt P04150). The experiment is described as follows: GR-GFP Redistribution (AID 450;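 active = compounds whose dose series gives a full or clear partial fitted curve of increased nuclear translocation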; also: potency is read from the fitted curve at half-maximal effect). Particulars: U2OS GR-GFP nuclear translocation, laser cytometry, 2 h.
The target in experiment [17] is Cytochrome P450 3A4 (Homo sapiens) (UniProt P08684). Briefly: qHTS Assay for Inhibitors and Substrates of Cytochrome P450 3A4 (AID 884). Also: potency is read from the fitted curve at half-maximal effect; nearly all actives have a fitted effect of over 50% in size. Particulars: recombinant CYP3A4, Luciferin-PPXE luminescence; series mostly up to 57.1 µM. The method, boiled down: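 20 nM human CYP3A4 with 25 uM Luciferin-PPXE (at KM) in 200 mM KPO4, preincubated 10 min with compound; NADPH regeneration started a 60 min RT reaction. Luciferin detected by luminescence, normalized to 57 uM ketoconazole as full inhibition.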
Cytochrome P450 3A4 (Homo sapiens), sequence (P08684 whole entry, looked up): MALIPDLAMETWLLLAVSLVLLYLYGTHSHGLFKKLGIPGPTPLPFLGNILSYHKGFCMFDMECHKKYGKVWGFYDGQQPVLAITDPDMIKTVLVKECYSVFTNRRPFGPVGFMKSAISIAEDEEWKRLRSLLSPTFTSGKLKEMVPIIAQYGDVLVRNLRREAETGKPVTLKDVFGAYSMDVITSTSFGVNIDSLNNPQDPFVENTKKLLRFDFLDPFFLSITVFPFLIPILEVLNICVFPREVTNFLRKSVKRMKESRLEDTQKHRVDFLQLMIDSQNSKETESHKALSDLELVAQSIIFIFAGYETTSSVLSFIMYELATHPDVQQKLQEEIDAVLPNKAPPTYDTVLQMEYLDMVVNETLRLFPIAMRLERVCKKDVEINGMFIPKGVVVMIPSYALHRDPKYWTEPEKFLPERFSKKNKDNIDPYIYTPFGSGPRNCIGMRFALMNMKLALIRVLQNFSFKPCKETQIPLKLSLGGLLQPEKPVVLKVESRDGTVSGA

Experiment [18] deals with Rap guanine nucleotide exchange factor 4 (Homo sapiens) (UniProt Q8WZA2). The experiment is described as follows: Confirmatory qHTS for agonist of cAMP-regulated guanine nucleotide exchange factor 4 (EPAC2) (AID 1645884).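 Also: nucleotide exchange releases bodipy-GDP from Rap1 and this lowers its fluorescence; nearly all actives have a fitted effect of over 65% in size.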 Also: potency is read from the fitted curve at half-maximal effect. Particulars: EPAC2 GEF activity, Rap1B-BODIPY-GDP fluorescence; series mostly up to 154 µM.
Rap guanine nucleotide exchange factor 4 (Homo sapiens), sequence (Q8WZA2 whole entry, looked up): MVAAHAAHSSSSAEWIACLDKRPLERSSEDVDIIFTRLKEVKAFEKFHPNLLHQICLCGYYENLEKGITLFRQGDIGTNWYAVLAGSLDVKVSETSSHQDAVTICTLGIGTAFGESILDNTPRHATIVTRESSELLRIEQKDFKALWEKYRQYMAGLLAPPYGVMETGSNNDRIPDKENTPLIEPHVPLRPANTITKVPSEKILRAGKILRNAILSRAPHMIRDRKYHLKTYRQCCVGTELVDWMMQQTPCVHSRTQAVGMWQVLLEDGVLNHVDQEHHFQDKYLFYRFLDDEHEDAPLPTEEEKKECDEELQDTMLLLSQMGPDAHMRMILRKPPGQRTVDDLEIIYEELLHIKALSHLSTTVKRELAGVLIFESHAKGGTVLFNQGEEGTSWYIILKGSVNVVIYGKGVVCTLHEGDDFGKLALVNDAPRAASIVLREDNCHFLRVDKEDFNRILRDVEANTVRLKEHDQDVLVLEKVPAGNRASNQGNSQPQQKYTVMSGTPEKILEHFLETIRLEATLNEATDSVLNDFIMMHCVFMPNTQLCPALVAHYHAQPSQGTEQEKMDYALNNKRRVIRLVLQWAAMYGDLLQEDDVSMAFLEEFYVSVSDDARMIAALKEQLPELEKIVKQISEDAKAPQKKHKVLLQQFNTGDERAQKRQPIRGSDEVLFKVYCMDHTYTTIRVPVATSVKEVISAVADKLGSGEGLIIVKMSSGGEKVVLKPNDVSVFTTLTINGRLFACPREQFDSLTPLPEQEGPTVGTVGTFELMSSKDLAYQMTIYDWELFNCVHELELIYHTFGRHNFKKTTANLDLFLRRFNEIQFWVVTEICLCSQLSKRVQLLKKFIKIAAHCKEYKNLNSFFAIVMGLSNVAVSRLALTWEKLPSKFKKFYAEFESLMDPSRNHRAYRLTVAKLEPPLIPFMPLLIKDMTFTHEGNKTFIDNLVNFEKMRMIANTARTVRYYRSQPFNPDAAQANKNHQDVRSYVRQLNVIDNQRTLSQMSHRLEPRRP

Unmarked numbers belong to inactive results. Inconclusive results are not listed. Calls of active or inactive are those of the source. Unless noted, calls follow the shape of the dose curve; as a rule, active = well fitted curve in the direction sought with a large enough effect; inconclusive = small, poorly fitted or top-dose-only effect, or another doubt; inactive = no such curve, though single readings can be large; an effect the other way counts as inactive or inconclusive. A value given as a limit tells only on which side of the number the result lay.

3',5'-cyclic-AMP phosphodiesterase 4B (Homo sapiens), sequence (Q07343 whole entry, looked up): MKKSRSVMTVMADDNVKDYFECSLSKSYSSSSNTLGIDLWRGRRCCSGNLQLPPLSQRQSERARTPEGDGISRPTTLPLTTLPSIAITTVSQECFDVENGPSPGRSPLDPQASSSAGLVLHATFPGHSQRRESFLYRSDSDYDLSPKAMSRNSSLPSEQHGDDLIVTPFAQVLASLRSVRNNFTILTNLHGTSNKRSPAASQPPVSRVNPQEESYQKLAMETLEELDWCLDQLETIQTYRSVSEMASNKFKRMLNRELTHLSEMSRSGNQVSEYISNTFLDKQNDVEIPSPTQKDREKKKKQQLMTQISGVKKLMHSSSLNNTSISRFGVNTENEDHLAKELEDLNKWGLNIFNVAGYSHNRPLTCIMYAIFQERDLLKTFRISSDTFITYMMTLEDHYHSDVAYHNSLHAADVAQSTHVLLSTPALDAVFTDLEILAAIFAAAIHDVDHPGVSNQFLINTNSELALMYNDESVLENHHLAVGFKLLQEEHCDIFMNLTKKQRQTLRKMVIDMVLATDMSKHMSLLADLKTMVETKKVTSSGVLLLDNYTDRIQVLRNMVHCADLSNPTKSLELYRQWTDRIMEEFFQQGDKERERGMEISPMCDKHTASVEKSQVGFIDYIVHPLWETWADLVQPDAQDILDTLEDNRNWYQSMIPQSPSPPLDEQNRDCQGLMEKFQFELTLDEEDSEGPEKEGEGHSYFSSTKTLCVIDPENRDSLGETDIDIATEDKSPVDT
Cytochrome P450 1A2 (Homo sapiens), sequence (P05177 whole entry, looked up): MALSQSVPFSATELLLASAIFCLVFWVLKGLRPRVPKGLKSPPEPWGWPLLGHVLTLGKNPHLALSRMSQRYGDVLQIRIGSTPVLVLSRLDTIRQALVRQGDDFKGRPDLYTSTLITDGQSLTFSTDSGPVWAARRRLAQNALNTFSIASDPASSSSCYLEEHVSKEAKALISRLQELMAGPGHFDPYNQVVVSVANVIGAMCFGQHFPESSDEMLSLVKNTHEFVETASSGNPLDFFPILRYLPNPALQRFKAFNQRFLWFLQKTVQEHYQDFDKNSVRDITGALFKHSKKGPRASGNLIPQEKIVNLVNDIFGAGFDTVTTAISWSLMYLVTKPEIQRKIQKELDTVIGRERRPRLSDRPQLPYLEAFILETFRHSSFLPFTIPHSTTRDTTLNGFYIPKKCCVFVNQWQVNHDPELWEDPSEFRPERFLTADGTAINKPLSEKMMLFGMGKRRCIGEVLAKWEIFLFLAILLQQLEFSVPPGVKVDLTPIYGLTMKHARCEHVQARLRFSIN
Rap guanine nucleotide exchange factor 3 (Homo sapiens), sequence (O95398 whole entry, looked up): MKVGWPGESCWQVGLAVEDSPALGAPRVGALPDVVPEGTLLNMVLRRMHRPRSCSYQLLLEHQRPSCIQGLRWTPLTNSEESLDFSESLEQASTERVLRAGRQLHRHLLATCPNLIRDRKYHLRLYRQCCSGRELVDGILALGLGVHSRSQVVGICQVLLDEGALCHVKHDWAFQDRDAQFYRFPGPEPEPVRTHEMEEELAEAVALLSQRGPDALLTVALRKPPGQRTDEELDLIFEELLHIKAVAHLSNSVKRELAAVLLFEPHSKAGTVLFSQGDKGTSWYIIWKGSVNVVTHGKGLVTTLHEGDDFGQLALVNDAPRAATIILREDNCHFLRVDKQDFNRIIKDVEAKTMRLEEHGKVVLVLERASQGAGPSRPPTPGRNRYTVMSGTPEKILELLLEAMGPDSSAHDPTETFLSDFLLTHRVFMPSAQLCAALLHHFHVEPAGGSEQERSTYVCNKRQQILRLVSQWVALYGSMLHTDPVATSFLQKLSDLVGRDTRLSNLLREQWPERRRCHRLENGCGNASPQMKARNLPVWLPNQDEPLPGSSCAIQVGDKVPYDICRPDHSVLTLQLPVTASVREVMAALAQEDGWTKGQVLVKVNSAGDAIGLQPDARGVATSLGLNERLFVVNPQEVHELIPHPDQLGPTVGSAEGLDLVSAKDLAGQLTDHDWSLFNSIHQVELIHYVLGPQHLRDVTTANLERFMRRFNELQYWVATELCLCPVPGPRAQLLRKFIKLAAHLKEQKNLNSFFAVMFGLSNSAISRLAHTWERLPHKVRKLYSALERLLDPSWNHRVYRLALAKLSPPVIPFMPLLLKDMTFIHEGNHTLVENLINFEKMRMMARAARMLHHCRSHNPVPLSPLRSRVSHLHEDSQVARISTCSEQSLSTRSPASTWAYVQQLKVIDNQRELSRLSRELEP

Turning to `COc1cccc(Nc2ncc3nc(-c4cccs4)c(=O)n(-c4ccccc4)c3n2)c1`, the Potency is greater than 11.4 µM in [1]; 3.16 µM (active) in experiment [3]; greater than 46 µM in [6]; 35.5 µM (active) in experiment [11]; 70.6 µM (active) in experiment [14]. Besides, the activity change, negative = inhibition in [2] is -24.2%; in [4], -15.6%. In [5], the activity, negative = inhibition is 3.1%. In addition, the Potency entry in experiment [7], in experiment [8], in experiment [9], in experiment [10], in [13] and in experiment [15] was “inactive” throughout. Further, the outcome in experiment [12] was inactive.

In the case of `COc1ccccc1CNc1nc(-c2ccc3c(c2)OCO3)nc2ccccc12`, in [2], the activity change, negative = inhibition was 24.7%. Further, the Potency in experiment [3] is 0.631 µM (active); in experiment [16], greater than 46 µM; in experiment [6], greater than 46 µM; in experiment [17], 1.26 µM (active). Also, in experiment [5], the activity, negative = inhibition was -8.69%. Also, the Potency entry in [7], in experiment [8], in experiment [9], in experiment [10], in [13] and in experiment [14] was “inactive” each time. The Potency entry in experiment [18] and in experiment [15] was “inactive” throughout. The result in [12] was inactive.

Regarding `COc1ccc(CNc2ncncc2-c2ccccc2C)c(OC)c1`, the Potency was greater than 11.4 µM in experiment [1]; 10 µM (active) in experiment [3]; greater than 46 µM in [16]; greater than 46 µM in experiment [6]; 0.398 µM (active) in experiment [17]. Also, in experiment [4], the activity change, negative = inhibition was 5.66%. Besides, the activity, negative = inhibition in experiment [5] is -4.15%. Further, the Potency result in experiment [7], in experiment [8], in experiment [9], in [10], in experiment [11] and in experiment [13] was “inactive” each time. The Potency result in experiment [14] and in [18] was “inactive” in each case. Also, the outcome in [12] was inactive.

Regarding `COCCn1c(=O)c(-c2ccc(OC)cc2)nc2cnc(Nc3cccc(OC)c3)nc21`, the Potency in [1] is greater than 11.4 µM; in experiment [3] it was 10 µM (active); in [16] it was greater than 9.22 µM; in [6] it was greater than 46 µM; in [14], 70.6 µM (active); in experiment [18] it was 70.6 µM (active). Also, the results for the activity change, negative = inhibition in [2] and in [4] were -2.99% and -5.57%, respectively. In [5], the activity, negative = inhibition is 3.6%. Also, the Potency result in experiment [7], in experiment [8], in experiment [9], in experiment [13] and in [15] was “inactive” each time. In addition, in [12], the outcome was inactive.

As for `COc1cccc(-c2cc(NCc3ccc(OC)cc3OC)ncn2)c1`, the Potency was greater than 11.4 µM in [1]; 2 µM (active) in experiment [3]; greater than 46 µM in experiment [16]; greater than 46 µM in [6]; 2.51 µM (active) in [17]. Also, the activity change, negative = inhibition in [4] is -8.15%. In addition, the activity, negative = inhibition in experiment [5] was -9.18%. The Potency entry in experiment [7], in experiment [8], in experiment [9], in [10], in experiment [11] and in experiment [13] was “inactive” in each case. The Potency entry in experiment [14] is “inactive”. Besides, the result in [12] was inactive.

As to `COc1ccc(Oc2ncc3nc(-c4cc(F)cc(F)c4)c(=O)n(C[C@H]4CCCO4)c3n2)cc1`, the Potency in [1] is greater than 11.4 µM; in experiment [16] it was greater than 9.22 µM; in experiment [6], greater than 46 µM. Also, the activity change, negative = inhibition in [2] was -5.29%; in experiment [4], -11.6%. Also, the activity, negative = inhibition in experiment [5] is -0.431%. For the same molecule, the Potency entry in [7], in experiment [8], in [10], in [11], in experiment [13] and in [14] was “inactive” throughout. In addition, the Potency entry in experiment [18] and in [15] was “inactive” in each case. Besides, in experiment [12], the result was inactive.
